According to PMC4552634, “A New Set of Chemical Starting Points with Plasmodium falciparum Transmission-Blocking Potential for Antimalarial Drug Discovery” (PLoS ONE, 2015):
Out of some 13,000 compounds screened, about 3,200 (25%) showed an effect of 50% or more. This is one part of the list.

system: P. falciparum stage V gametocytes; set-up: BacTiter-Glo ATP luminescence viability of purified stage V gametocytes in 384-well plates, per cent inhibition versus DMSO; settings: 48 h, 5 µM; inhibitor

| SMILES | % Inhibition [%] |
| --- | --- |
| COc1ccc2nccc([C@@H](O)CN3CCC(NCCOc4c(C)cccc4F)CC3)c2c1 [TCMDC-140657] | 37.85 |
| COc1ccc(-c2ccc(S(=O)(=O)Nc3cc4c(cc3OC(C)C)CCN(C)CC4)cc2)cc1 [TCMDC-141487] | 10.97 |
| CS(=O)(=O)Cc1cccc(Nc2ncc(Cl)c(Nc3cccnc3C(N)=O)n2)c1 [TCMDC-134166] | -54.44 |
| O=C(c1ccc(Cl)cc1)C1CCN(CCCOc2ccc3c(c2)CCNCC3)CC1 [TCMDC-141781] | 60.35 |
| CN(C)CCN(C)Cc1ccc(-c2ccc(NC(=O)c3cccc(C#N)c3)cc2)cc1 [TCMDC-132597] | -16.52 |
| Cc1cccc2[nH]c(-c3cccc(-c4cccc(CNCc5ccccc5)c4)c3)nc12 [TCMDC-132713] | 10.68 |
| COc1cc(NC(=O)/C=C/c2ccc(-c3ccccc3)cc2)ccc1OCCN(C(C)C)C(C)C [TCMDC-139961] | -1.594 |
| COc1ccc(C)cc1NC(=O)CSc1nc2cccnc2n1C1CCCCC1 [TCMDC-123649] | 3.671 |
| Cc1cc(N[C@@H](CC(C)C)C(=O)NCc2cccs2)nc(NCCc2cccs2)n1 [TCMDC-134815] | 136.3 |
| CCCCCN1CCCN(Cc2cccc(NC(=O)c3ccc4ccccc4c3)c2)CC1 [TCMDC-141854] | -83.26 |
| O=C(/C=C/c1ccc(Cl)c(Cl)c1)N1CCC(CCN2CCC(c3c[nH]c4cnccc34)CC2)CC1 [TCMDC-140136] | 111.3 |
| CN1CCN(Cc2cc3cc(NC(=O)/C=C/c4cccc(Cl)c4)ccc3s2)CC1 [TCMDC-135630] | -63.97 |
| NC(N)=NC(=O)Nc1cc(F)c(Cl)c(Br)c1 [TCMDC-137510] | -16.64 |
| C=CCN1CCC(N(Cc2cccc(Oc3ccccc3)c2)C(=O)C(c2ccccc2)c2ccccc2)CC1 [TCMDC-139601] | 20.39 |
| Oc1ccccc1N1CCN(c2ccc(-c3nc4ccccc4[nH]3)cn2)CC1 [TCMDC-124820] | -75.14 |
| Cc1ccc(C(=O)Nc2ccc(OC3CCN(CCC(C)C)C3)c(Cl)c2)cc1 (centres unmarked) [TCMDC-133983] | 31.29 |
| O=C(NC1CCCc2ccccc21)[C@@H]1CCCN1C(=O)c1ccc(O)c(-c2cccc([N+](=O)[O-])c2)c1 (stereo partly drawn) [TCMDC-140798] | 18.58 |
| COCCN1CCN(Cc2cccc(-c3ccc(-c4nc5ccccc5[nH]4)cc3)c2)CC1 [TCMDC-133023] | -14.55 |
| COc1ccc2ncc(F)c(CCN3CCC(NCc4cc(OC)c5c(c4)OCCO5)CC3)c2n1 [TCMDC-135509] | 17.67 |
| CC(C)(C)c1ccc(-c2nnc(N)nc2N)cc1 [TCMDC-137284] | -12.55 |
